# Laboratory results: PubChem BioAssay (Tox21)
# Records with an inconclusive call do not appear. Unmarked numbers belong to inactive results. The source made the active and inactive calls. The call rests on the fitted dose curve; in most records, active means well fitted activation curve with a large enough effect in the signal ratio in the repeat runs (not every such curve was filed as active); inconclusive means weak or mixed curves, or effect the other way; inactive means no such curve, though single readings can be large or run the other way; the % refers to the signal ratio.
# Molecular target: Glucocorticoid receptor (Homo sapiens) (UniProt P04150)
# Sequence (P04150 whole entry, looked up): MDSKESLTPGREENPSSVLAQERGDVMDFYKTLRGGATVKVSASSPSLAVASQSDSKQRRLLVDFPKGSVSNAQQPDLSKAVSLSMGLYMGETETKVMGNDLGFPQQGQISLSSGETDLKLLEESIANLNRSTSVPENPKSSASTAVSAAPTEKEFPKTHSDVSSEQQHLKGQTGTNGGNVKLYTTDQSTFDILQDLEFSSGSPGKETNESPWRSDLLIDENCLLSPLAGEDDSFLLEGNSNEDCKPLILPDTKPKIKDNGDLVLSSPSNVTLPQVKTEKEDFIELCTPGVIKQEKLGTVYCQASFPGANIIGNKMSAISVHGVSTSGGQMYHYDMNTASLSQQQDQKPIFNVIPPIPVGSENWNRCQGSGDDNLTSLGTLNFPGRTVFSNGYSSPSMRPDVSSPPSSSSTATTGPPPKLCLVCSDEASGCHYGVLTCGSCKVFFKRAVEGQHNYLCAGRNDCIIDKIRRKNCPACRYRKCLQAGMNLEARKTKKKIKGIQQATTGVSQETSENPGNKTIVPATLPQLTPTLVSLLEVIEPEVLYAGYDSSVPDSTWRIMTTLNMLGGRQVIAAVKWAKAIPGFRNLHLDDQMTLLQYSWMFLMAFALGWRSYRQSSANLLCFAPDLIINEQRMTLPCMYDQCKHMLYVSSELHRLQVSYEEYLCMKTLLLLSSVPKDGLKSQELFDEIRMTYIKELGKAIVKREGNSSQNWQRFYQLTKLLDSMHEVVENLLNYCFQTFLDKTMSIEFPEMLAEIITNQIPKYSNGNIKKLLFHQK
# Assay: qHTS assay to identify small molecule agonists of the glucocorticoid receptor (GR) signaling pathway (AID 720691)
# Conditions: GR-bla HeLa, beta-lactamase reporter ratio, 18 h; series mostly up to 62.4 µM; activation: at the top concentration
# Description: U.S. Tox21 Program National Center for Advancing Translational Sciences [NCATS] NIH Chemical Genomics Center [NCGC] U.S. Environmental Protection Agency [EPA] National Institutes of Environmental Health Sciences [NIEHS] National Toxicology Program [NTP] U.S. Food and Drug Administration [FDA] Tox21 Assay Overview: The Glucocorticoid receptor (GR) is one of the members of the nuclear receptor family of ligand-dependent transcription factors. GR plays a critical role in carbohydrate, protein and lipid metabolisms and programmed cell death. CellSensor GR-bla HeLa cell line (Invitrogen) contains a beta-lactamase reporter gene under the control of the glucocorticoid response element stably integrated into HeLa cells, a cervical cancer cell line that expresses glucocorticoid receptor. The activation of the reporter gene under culture conditions can be detected by fluorescence intensity. This cell line has been used to screen the Tox21 10K compound library and to identify the compounds that activate the GR signaling.
# Tox21 Assay Protocol Summary: The GR-bla HeLa cells were dispensed at 1500 cells/6 ul/well in 1536-well black wall/clear bottom plates using a Multidrop Combi (ThermoFisher Scientific, Waltham, MA) dispenser. After the assay plates were incubated at a 37 C/5% CO2 incubator for 4 hours, 23 nL of compounds dissolved in DMSO, positive controls or DMSO only was transferred to the assay plate by a pintool station (Kalypsys, San Diego, CA). The plates were incubated at 37 C for 18 hours. After 1 uL of LiveBLAzerTM B/G FRET substrate was added using a Flying Reagent Dispenser (Aurora Discovery, San Diego, CA), the plates were incubated at room temperature for 2 hours, and fluorescence intensity was measured by an Envision plate reader (PerkinElmer, Shelton, CT).
# On the % scale 0 is the no-effect control and ±100 the full control effect; potency means the concentration at half of the fitted maximal effect.
SMILES,activation,Potency
CCOC(=O)C1=NOC(c2ccccc2)(c2ccccc2)C1,-0.171%,
CC(=O)c1cnccn1,2.06% [at 79.2 µM],
COCCOC[C@H](CC1(C(=O)NC2CCC(C(=O)O)CC2)CCCC1)C(=O)Oc1ccc2c(c1)CCC2 (stereo not given in full),0.441%,
CCCCc1nc(Cl)c(CO)n1Cc1ccc(-c2ccccc2-c2nn[nH]n2)cc1,-4.54%,
NS(=O)(=O)Cc1noc2ccccc12,4.93%,
c1ccc2sc(SN3CCOCC3)nc2c1,-2.97%,
CC(C)=CCC/C(C)=C/C#N,1.25% [at 79.2 µM],
CC[N+](CC)(CC)CCOc1cccc(OCC[N+](CC)(CC)CC)c1OCC[N+](CC)(CC)CC,2.72%,
C[N+]1(C)CCCC(OC(=O)C(O)(c2ccccc2)c2ccccc2)C1 (stereo not given),,7.23 µM (active)
CCCC[N+](C)(CCCC)CCCC,0%,
COC(=O)C1=C(C)NC(C)=C(C(=O)OC(C)C)C1c1cccc2nonc12 (stereo not given),-2.79% [at 29.2 µM],
CCC(C)(CN(C)C)OC(=O)c1ccccc1 (stereo not given),0.27% [at 29.2 µM],
C[C@H]1[C@H](NC(=O)/C(=N/OC(C)(C)C(=O)O)c2csc(N)n2)C(=O)N1S(=O)(=O)O (stereo in doubt),0.399% [at 29.2 µM],
C=CCCC(=O)O,-0.798%,
CC(C)C(=O)OC(=O)C(C)C,-0.502%,
CC1=CCC(O)(C(C)C)CC1 (stereo not given),0.0512%,
[K+],-0.0724%,
CC1=NS(=O)(=O)c2cc(Cl)ccc2N1,-2.74%,
CCCCCC(=O)OCCc1ccccc1,2.95%,
CC(CO)(CO)[N+](=O)[O-],-2.58%,

SMILES,activation,Potency
CCCCN(CCC(=O)OCC)C(C)=O,-1.41%,
NCCCC[C@H](N[C@@H](CCc1ccccc1)C(=O)O)C(=O)N1CCC[C@H]1C(=O)O,-0.219% [at 29.2 µM],
CN(C)CCCN(C)CCCN(C)C,-1.76%,
CCOCC(C)O (stereo not given),-1.89%,
CCOC(=O)OC(C)OC1=C(C(=O)Nc2ccccn2)N(C)S(=O)(=O)c2ccccc21 (stereo not given),,5.35 µM (active)
CCCCCCC#CC(=O)OC,-0.455%,
CC(C#N)(CCC(=O)O)N=NC(C)(C#N)CCC(=O)O (stereo not given),-0.363%,
Cc1ccc(C(=O)Nc2ccc(S(=O)(=O)O)c3cc(S(=O)(=O)O)cc(S(=O)(=O)O)c23)cc1NC(=O)c1cccc(NC(=O)Nc2cccc(C(=O)Nc3cc(C(=O)Nc4ccc(S(=O)(=O)O)c5cc(S(=O)(=O)O)cc(S(=O)(=O)O)c45)ccc3C)c2)c1,-4.38%,
CNC(=O)Nc1ccc(Cl)c(Cl)c1,-6.52%,
C1CCC2(CCCCO2)OC1,0.956%,
CC(N)C12CC3CC(CC(C3)C1)C2 (stereo not given),0.344%,
O=CN(CCO)CCO,2.91%,
CCCC(C)C(=O)OCC (stereo not given),0.365%,
Cc1ccnc(NS(=O)(=O)c2ccc(N)cc2)n1,-0.284% [at 29.2 µM],
CCN1C=CN(C)C1C (stereo not given),0.562% [at 79.2 µM],
C=CC(C)(CCC=C(C)C)OC(=O)CC (stereo not given),-0.167%,
Cc1ccccc1N=C(N)N=C(N)N,5.16%,
N[C@@H](CCC(=O)O)C(=O)O,,inactive
C=COCC1CCC(COC=C)CC1 (stereo not given),1.9%,
CCC(=O)OCc1ccccc1,3.49%,
